# Bioassay records deposited in PubChem BioAssay by Broad Institute.
# Pf Dd2 inh: blocks growth of Plasmodium falciparum Dd2 parasites; AID 1159554; P. falciparum Dd2 growth, SYBR Green, 72 h; stronger effect = lower value; actives 2.3% (n = 94,000); activity change, % at 10 µM; in the data active = activity change below about -80%; inconclusive = no clear call, values can overlap the other calls
# C diff growth: C. difficile growth inhibition; Clostridium difficile clinical isolate growth, OD600, 24 h; stronger effect = lower value; growth activity, negative = inhibition, % at 16 µg/mL (by protocol); actives 0.25% (n = 86,000); AID 1259249;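 active = mean growth activity at or below -80% and every replicate also at or below -80%; inconclusive = mean at or below -80% but some replicate above -80%; inactive = mean growth activity above -80%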;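 note: 0% = DMSO wells and -100% = levofloxacin 16 µg/mL wells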
# T cruzi growth-1: inhibitors of T. cruzi proliferation | T. cruzi beta-gal in NIH3T3, GalScreen luminescence, 90 h | inhibition, % at 8.34 µM | actives 5.9% (n = 77,000) | AID 624255;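 active = mean inhibition above about 93%, with at least 55% of replicates each passing it, limit read from the data, passing the limit was not always enough; inconclusive = only one of those two conditions holds; inactive = neither condition holds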
# T cruzi growth-2: inhibitors of T. cruzi proliferation; shares compounds with T cruzi growth-1; T. cruzi beta-gal in NIH3T3, GalScreen luminescence, 90 h; inhibition, % at 8.35 µM; actives 72% (n = 5,600); AID 651739;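 active = mean replicate inhibition above about 95% and at least 55% of replicates individually reaching it, limit read from the data; inconclusive = only one of the two criteria is met; inactive = neither criterion is met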
# T cruzi growth-3: inhibitors of T. cruzi proliferation; inhibition, % at 2.09 µM; shares compounds with T cruzi growth-1; actives 21% (n = 5,600); T. cruzi beta-gal in NIH3T3, GalScreen luminescence, 90 h;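 active = mean inhibition above about 95%, with at least 55% of replicates also reaching it, limit read from the data; inconclusive = meets just one of the two conditions; inactive = meets neither condition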;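 note: plate controls were neutral control median for no effect and positive control median for full effect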
# NIH3T3 tox: cytotoxicity in mouse NIH/3T3 fibroblasts. shares compounds with T cruzi growth-1. cytotoxicity (signal decrease), % at 8.35 µM. NIH/3T3 viability, CellTiter-Glo ATP luminescence, 90 h. actives 14% (n = 5,600);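 active = mean signal decrease across replicates above about 35% based on untreated-well scatter, with enough replicates individually passing, limit read from the data; inconclusive = no rule stated though some were filed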;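 note: 0% = median of neutral control wells and 100% = median of positive control wells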
# NIH3T3 tox 2: kills mouse NIH/3T3 fibroblasts; inhibition, % at 24.9 µM; actives 56% (n = 5,600); NIH/3T3 viability, CellTiter-Glo ATP luminescence, 90 h; shares compounds with T cruzi growth-1;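 active = mean loss of cell viability signal at or above a set limit, and enough replicates individually reaching it; inconclusive = meets only the mean limit or only the replicate share; inactive = meets neither condition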;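 note: 0% = median of neutral control wells and 100% = median of positive control wells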
# * hit, by the source's call; ? = inconclusive; / = no result given. Shown are actives, neighbours in structure and some others; about 6.8% of the full set was active somewhere.
SMILES,Pf Dd2 inh,C diff growth,T cruzi growth-1,T cruzi growth-2,T cruzi growth-3,NIH3T3 tox,NIH3T3 tox 2
C[C@@H]1CN([C@H](C)CO)C(=O)Cc2cc(NC(=O)Nc3cccc4ccccc34)ccc2O[C@H]1CN(C)Cc1ccc2c(c1)OCO2,8,-3,?,107*,53,22,22
CNC[C@@H]1OCCCC[C@@H](C)Oc2ccc(NC(=O)NC(C)C)cc2C(=O)N([C@@H](C)CO)C[C@H]1C,-26,-2,18,/,/,/,/
CCCC#Cc1ccc2c(c1)O[C@H](CN(C)CCC)[C@H](C)CN([C@@H](C)CO)S2(=O)=O,-79,5,75,/,/,/,/
O=C(C[C@@H]1CC[C@H]2[C@@H](COC[C@H](O)CN2C(=O)Nc2ccc(Cl)cc2)O1)NCCc1ccncc1,8,9,128*,87,61,9,11
COc1ccccc1-c1cnc2c(c1)C(=O)N([C@H](C)CO)C[C@H](C)[C@@H](CN(C)C(=O)c1ccncc1)O2,12,-1,43,/,/,/,/
O=C(C[C@H]1C[C@H]2c3cc(NC(=O)Nc4ccccc4)ccc3O[C@H]2[C@@H](CO)O1)NCc1ccccn1,17,-2,-5,/,/,/,/
CC=Cc1ccc2n(c1=O)C[C@H]1[C@H](CO)[C@@H](C(=O)NCCC)[C@@H]2N1C(=O)C1CCCC1 (mixture of isomers),9,2,27,/,/,/,/
CCC(=O)N(C)C[C@H]1Oc2cc(C3=CCCCC3)ccc2S(=O)(=O)N([C@@H](C)CO)C[C@@H]1C,-1,/,75,/,/,/,/
CN(C)c1ccc2c(c1)[C@@H]1C[C@@H](CC(=O)N3CCc4ccccc4C3)O[C@@H](CO)[C@@H]1O2,-86*,-7,135*,25,22,-3,11
C[C@@H]1CN([C@H](C)CO)C(=O)c2cc(-c3ccccc3)cnc2O[C@@H]1CN(C)C(=O)Nc1ccccc1F,-4,-6,-98,/,/,/,/
C[C@@H]1CCCCO[C@@H](CN(C)S(=O)(=O)c2ccc(Cl)cc2)[C@H](C)CN([C@H](C)CO)C(=O)c2cc(NS(=O)(=O)c3ccc(F)cc3)ccc2O1,-60,6,61,/,/,/,/
O=C(C[C@@H]1CC[C@H]2[C@@H](COC[C@@H](O)CN2S(=O)(=O)c2cccc(Cl)c2)O1)Nc1ccc(-c2ccccc2)cc1,-3,-8,110*,101*,53,8,103*
COc1ccc2c3c(n(C)c2c1)[C@H](CO)N(C(=O)CC1CC1)CC31CN(Cc2ccccc2)C1,-76,-11,/,/,/,/,/
COCC#Cc1ccc2c(c1)O[C@@H](CN(C)Cc1ccccc1)[C@H](C)CN([C@@H](C)CO)S2(=O)=O,-70,6,101*,85,64,52*,99*
Cc1ccc(S(=O)(=O)N(C)C[C@@H]2Oc3c(NC(=O)NC4CCCCC4)cccc3C(=O)N([C@H](C)CO)C[C@@H]2C)cc1,-61,-11,-32,/,/,/,/
COc1cccc(-c2ccc3c(c2)O[C@H](CN(C)Cc2cncnc2)[C@H](C)CN([C@@H](C)CO)S3(=O)=O)c1,1,-6,97*,?,58,31,64*
C[C@H]1CN([C@@H](C)CO)S(=O)(=O)c2ccc(C3=CCCCC3)cc2O[C@@H]1CN(C)S(=O)(=O)c1ccc(F)cc1,-60,4,117*,92,108*,?,55*
C[C@H]1CCCCO[C@@H](CN(C)C(=O)CCCN(C)C)[C@@H](C)CN([C@@H](C)CO)C(=O)c2cc(NC(=O)c3ccncc3)ccc2O1,46,-3,/,/,/,/,/
O=C(NCC[C@H]1CC[C@H](NC(=O)C2CCCC2)[C@@H](CO)O1)Nc1ccc(Cl)cc1,4,1,/,/,/,/,/
C[C@H]1CN([C@@H](C)CO)C(=O)Cc2cc(NC(=O)Nc3cccc4ccccc34)ccc2O[C@@H]1CN(C)Cc1ccc(-c2ccccc2)cc1,-34,10,102*,109*,107*,1,3
Cc1ccccc1-c1ccc2c(c1)O[C@H](CN(C)Cc1ccncc1)[C@H](C)CN([C@@H](C)CO)S2(=O)=O,-55,-1,97*,107*,75,52*,?
